The list is not random: actives were taken first. Their share in the collection is about 10%.
SW480 rereplic = A quantitative high throughput screen for small molecules that induce DNA re-replication in SW480 colon adenocarcinoma cells | SW480 DNA re-replication, Hoechst DNA content imaging, 48 h | Potency, µM (titrated, usually from 46.1 µM), for inactives: at the top dose re-replication activation, usual class: activators | 1.8% of 340,000 active; further: % of control where 0% means no effect; nearly all actives have a fitted effect of over 55% in size
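Compounds, transferred as 23 nL by pin tool, were incubated with cells for 48 hr; DNA content per nucleus was then quantified by Hoechst staining and fluorescence plate imaging.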
RORgamma inh = qHTS for inhibitors of ROR gamma transcriptional activity | Nuclear receptor ROR-gamma (Mus musculus), P51450 | AID 2551, 2010 | Potency, µM (highest dose often 53.6 µM), inactives show top-dose activity change, negative = inhibition, hits mostly inhibitors | Drosophila S2 Gal4-RORgamma UAS-luciferase reporter, 20 h | 5.4% of 310,000 active; further: on the % scale 0 is the no-effect control and ±100 the full control effect; nearly all actives have a fitted effect of over 60% in size
Target sequence (P51450 whole entry, looked up, the tested form may be a part): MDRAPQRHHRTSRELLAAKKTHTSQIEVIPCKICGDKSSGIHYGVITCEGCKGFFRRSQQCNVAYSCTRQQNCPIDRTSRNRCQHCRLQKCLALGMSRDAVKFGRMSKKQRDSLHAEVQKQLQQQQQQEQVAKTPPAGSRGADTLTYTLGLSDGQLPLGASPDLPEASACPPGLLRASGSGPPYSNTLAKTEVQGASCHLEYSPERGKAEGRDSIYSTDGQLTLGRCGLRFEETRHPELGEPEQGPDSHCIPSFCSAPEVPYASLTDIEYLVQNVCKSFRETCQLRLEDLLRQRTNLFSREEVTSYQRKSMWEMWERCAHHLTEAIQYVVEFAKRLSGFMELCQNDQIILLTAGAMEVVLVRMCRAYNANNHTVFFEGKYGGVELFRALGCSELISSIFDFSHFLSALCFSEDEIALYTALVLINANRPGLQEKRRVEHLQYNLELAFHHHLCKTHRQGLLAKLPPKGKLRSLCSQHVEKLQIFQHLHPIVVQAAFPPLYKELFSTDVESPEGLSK
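Compounds are pin-transferred onto Drosophila Schneider cells expressing a copper-inducible Gal4–ROR gamma transactivation domain fusion. After 1 hr, copper sulfate is added to 700 uM final; luciferase is read 20 hr later.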
ELG1 DNA repair = qHTS screen for small molecules that inhibit ELG1-dependent DNA repair in human embryonic kidney (HEK293T) cells expressing luciferase-tagged ELG1; AID 504467, 2011; HEK293T ELG1-luciferase reporter, luminescence, 16 h; DNA damage induced by 5-fluorouridine; Potency, µM (titrated, usually from 46.1 µM), for the others: top-dose activity change, negative = inhibition, hits mostly inhibitors; 2.3% of 330,000 active; further: on the % scale 0 is the no-effect control and ±100 the full control effect; nearly all actives have a fitted effect of over 55% in size
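5-Fluorouridine DNA damage + compound/DMSO, 2,000 cells/well, 16 h, 37 °C/5% CO2. ONE-Glo, 30 min RT, luminescence. Readout = decrease in reporter signal.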
MCF10A rereplic = A quantitative high throughput screen for small molecules that induce DNA re-replication in MCF 10a normal breast cells. MCF 10A DNA re-replication, Hoechst nuclear intensity, 48 h. AID 624296, 2012. Potency, µM (top dose mostly 46.1 µM), for inactives: at the top dose activity, positive = re-replication, most hits filed as activators. 2.9% of 350,000 active; further: % of control where 0% means no effect; nearly all actives have a fitted effect of over 50% in size
VP16 counter = VP16 counterscreen qHTS for inhibitors of ROR gamma transcriptional activity | Drosophila S2 Gal4-VP16 UAS-luciferase, luminescence, 20 h | Potency, µM (highest dose often 53.6 µM), inactives show at the highest dose activity, negative = inhibition, hits mostly inhibitors | AID 2546, 2010 | 3.5% of 310,000 active;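 further: Gal4-VP16 expression switched on by copper sulfate through the metallothionein promoter; on the % scale 0 is the no-effect control and ±100 the full control effect; nearly all actives have a fitted effect of over 50% in size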
Starred values were filed as active, the others as inactive; ? = inconclusive; nt = no result given; [ ] = dose if it differs, or a comment. The call rests on the fitted dose curve; in most records, active means well fitted curve in the direction sought with a large enough effect; inconclusive means small, poorly fitted or top-dose-only effect, or another doubt; inactive means no such curve, though single readings can be large; an effect the other way counts as inactive or inconclusive. Potency means the concentration at half of the fitted maximal effect.

SMILES	SW480 rereplic	RORgamma inh	ELG1 DNA repair	MCF10A rereplic	VP16 counter
COc1ccc(C2CC(c3ccc(Cl)cc3Cl)Nc3nc(N)nn32)cc1 (centres undefined)	6.2%	5.62µM*	2.0%	-0.7%	4.47µM*
COc1cc(C)c(NC(=O)COc2ccc3c(c2)CCC3)cc1OC	-4.9%	nt	-17.4%	?	nt
CC1=CC(C)(C)Nc2ccc(OC(=O)CN3C(=O)c4ccccc4C3=O)cc21	18.4µM*	4.47µM*	12.7%	5.8µM*	7.08µM*
Cc1cnc(C(=O)Nc2nc(-c3ccccc3)cs2)cn1	-12.2%	4.47µM*	?	-3.6%	4.47µM*
c1ccc(-c2nnc3nc(N4CCCCC4)nc(N4CCCCC4)n23)cc1	1.9%	nt	nt	3.8%	nt
CC(=O)Nc1ccccc1NC(=O)C/C(C)=N/NC(=O)C1CCCCC1	-3.0%	-16.0%	-5.9%	5.3%	3.5%
Cc1cc(=O)[nH]c2c(C)cc(S(=O)(=O)N3CCCCC3)cc12	0.5%	5.62µM*	?	18.5%	18.6%
CC(C)(CN1CCCC1)NS(=O)(=O)c1ccc(Cl)cc1	-8.3%	-25.6%	2.1%	19.2%	-9.9%
CC(=O)Nc1ccc(NC2=C/C(=N/S(=O)(=O)c3cccs3)c3ccccc3C2=O)cc1	4.11µM*	7.08µM*	1.64µM*	8.2µM*	5.01µM*
OC(COc1ccc(CNCCc2ccccc2F)cc1)CN1CCCCC1 (centres undefined)	?	27.8%	2.2%	18.4µM*	2.9%
CCc1cc2cc(C)cc(C)c2[nH]c1=S	-6.3%	7.08µM*	?	7.0%	-20.2%
S=C(Nc1ccccc1)N1CCN(Cc2ccccc2)CC1	?	?	-2.0%	-9.1%	?
CCCCn1c(O)c(N=Nc2ccccn2)c2ccccc21	-5.3%	10µM*	-17.3%	17.9%	?
COc1ccc(C2CC(c3ccc(Cl)cc3)Nc3nc(NC(=O)c4ccco4)nn32)cc1 (centres undefined)	2.6%	0.708µM*	?	?	0.159µM*
CCOC(=O)c1[nH]c(C)c(C(=O)O)c1C	nt	-0.5%	-7.3%	nt	3.8%
Cc1ccc(NC(=O)c2nc(S(=O)(=O)Cc3ccccc3)ncc2Cl)cc1	20.2%	?	?	?	2.24µM*
Cc1cc(Br)ccc1NC(=O)CN1CCN(c2ccccn2)CC1	-31.1%	25.6%	-6.5%	-10.0%	1.8%
C/C(=N\O)c1cc(Cl)cc(Cl)c1O	6.5%	?	0.5%	0.2%	-2.2%
CN(C)c1ccc(N/C=C/C(=O)c2ccccc2)cc1	?	5.62µM*	?	?	10µM*
COc1ccc(NS(=O)(=O)c2ccc(NC(=O)Cc3cccs3)cc2)cc1	9.5%	?	-12.5%	5.5%	0.3%
CSCCC1NC(=S)N(Cc2ccccc2)C1=O (centres undefined)	-10.6%	-44.9%	-4.2%	0.3%	-22.5%
O=C(COc1ccc(Br)cc1)NNC(=O)c1cc(S(=O)(=O)N2CCOCC2)ccc1Cl	-1.9%	nt	nt	1.3%	nt
COCc1c(C(=O)NCc2ccccc2CN2CCCC2)oc2ccccc12	-5.3%	nt	0.6%	27.6%	nt
S=C(NCCc1ccccc1)N/N=C/c1ccccc1Cl	-0.5%	11.2µM*	?	22.0%	?
Cc1cccc(Cn2nc(C(C)(C)C)cc2C(=O)Nc2ccc(F)cc2)c1	?	0.5%	?	?	-5.8%
Fc1ccc(/C=N/NC(=S)Nc2ccc(Cl)cc2)cc1F	4.1%	0.708µM*	?	1.3%	1.41µM*
CC(=O)Nc1ccc(S(=O)(=O)N2CCCc3ccccc32)cc1	4.61µM*	-18.7%	?	9.2µM*	0.4%
NC(=S)N=Nc1c(O)n(Cc2ccc(F)cc2)c2ccccc12	1.7%	1.26µM*	?	?	1.26µM*
